Results taken from article PMC4336329 (PLoS ONE, 2015).
Among all 310,000 compounds or so, about 14,000 (4.5%) showed an effect of 50% or more. Effects have a minus sign here. The entries come from a sample that favours strong results as a whole.

The molecules below were run against human ether-à-go-go-related gene (hERG) potassium channel (human, UniProt Q12809) (assay: primary screen, population patch clamp on CHO cells stably expressing hERG; higher = less effect of the substance).
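Also: peak tail current of the secondary pulse compared with the same well before compound.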

Sequence of human ether-à-go-go-related gene (hERG) potassium channel (Q12809 whole entry, looked up): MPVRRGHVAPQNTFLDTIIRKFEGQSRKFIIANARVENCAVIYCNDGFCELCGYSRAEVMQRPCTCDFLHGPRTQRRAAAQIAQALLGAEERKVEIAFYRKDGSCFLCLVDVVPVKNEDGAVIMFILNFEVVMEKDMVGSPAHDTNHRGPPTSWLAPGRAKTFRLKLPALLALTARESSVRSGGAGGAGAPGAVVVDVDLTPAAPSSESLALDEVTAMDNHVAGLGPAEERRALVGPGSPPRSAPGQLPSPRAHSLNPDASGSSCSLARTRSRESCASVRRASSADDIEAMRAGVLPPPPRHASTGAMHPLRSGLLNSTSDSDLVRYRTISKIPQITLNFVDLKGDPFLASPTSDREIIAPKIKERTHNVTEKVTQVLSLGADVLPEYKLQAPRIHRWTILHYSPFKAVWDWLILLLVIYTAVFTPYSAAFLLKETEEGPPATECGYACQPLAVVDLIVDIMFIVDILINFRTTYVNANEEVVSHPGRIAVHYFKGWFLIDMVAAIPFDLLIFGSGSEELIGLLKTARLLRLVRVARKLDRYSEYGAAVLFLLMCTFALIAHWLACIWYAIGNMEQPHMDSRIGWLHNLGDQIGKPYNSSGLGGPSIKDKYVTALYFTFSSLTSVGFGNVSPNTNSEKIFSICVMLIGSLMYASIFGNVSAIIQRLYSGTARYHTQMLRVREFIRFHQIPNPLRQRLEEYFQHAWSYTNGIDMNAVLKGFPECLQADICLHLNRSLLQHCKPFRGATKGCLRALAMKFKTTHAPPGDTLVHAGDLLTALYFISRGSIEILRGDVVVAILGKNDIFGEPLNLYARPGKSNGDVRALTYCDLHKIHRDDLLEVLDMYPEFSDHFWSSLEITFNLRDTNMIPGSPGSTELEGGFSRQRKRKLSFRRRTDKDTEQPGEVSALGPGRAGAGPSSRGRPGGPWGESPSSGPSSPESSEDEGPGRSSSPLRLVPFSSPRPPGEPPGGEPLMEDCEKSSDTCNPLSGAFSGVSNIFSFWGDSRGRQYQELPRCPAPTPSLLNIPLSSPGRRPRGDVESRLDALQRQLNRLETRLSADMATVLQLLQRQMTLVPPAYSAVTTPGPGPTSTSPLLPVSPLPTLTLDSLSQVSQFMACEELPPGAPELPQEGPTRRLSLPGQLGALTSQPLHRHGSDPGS

| Structure (SMILES) | hERG current change (%, negative = inhibition) at 10uM |
| --- | --- |
| CN1CCN(CC(=O)Nc2ccc(OCc3ccccc3)cc2)CC1.Cl | -9.11% |
| CCOC(=O)c1cn2nc(Oc3ccc(OC)cc3)ccc2n1 | 4.29% |
| Clc1ccc(N2CCCCCC2)nn1 | 4.93% |
| Cn1c(SCc2nc(-c3ccc(Cl)cc3)no2)nnc1-c1ccco1 | -53.2% |
| N=C1N(/N=C/c2ccccc2)C(=Nc2ccccc2)C(=S)N1c1ccccc1 | 2.03% |
| O=C(CN1CCCCC1)Nc1ccccc1Cl | 21.1% |
| Fc1cc(F)c2nc(Nc3nc4cc5c(cc4s3)OCO5)sc2c1 | 15.2% |
| CC(C)(C)OC(=O)COc1cc(OCC(=O)OC(C)(C)C)c2c(=O)cc(-c3ccccc3)oc2c1 | -15% |
| CN(C)c1nccc(N(Cc2ccccc2)Cc2ccccc2)c1C#N | -58.3% |
| Cc1nnc(NC(=O)CSc2nc3c(c(=O)n(C)c(=O)n3C)n2C(C)C)s1 | -0.769% |
| On1c(-c2ccc(Cl)cc2)nc2ccccc21 | 13.9% |
| COCCOC(=O)c1c(N)n(Cc2ccccc2)c2nc3ccccc3nc12 | -36.5% |
| CN1CCN(C(=O)CCCOc2ccc(Cl)cc2Cl)CC1 | -61.6% |
| Cc1ccc(S(=O)(=O)N(C)C)cc1NC(=O)COC(=O)C1CCN(S(=O)(=O)c2cccs2)CC1 | -81.9% |
| CCOC(=O)c1c(-c2ccc(OC)cc2)oc2cc(Br)c(O)cc12 | 10.4% |
| O=C(CSc1nnnn1-c1ccc(F)cc1)NCc1cccs1 | -0.104% |
| CC(=O)c1ccc(NC(=O)CSc2nc(=O)n(CCN3CCOCC3)c3c2CCC3)cc1 | -7.74% |
| COc1ccc2cc(-c3ccccc3)ncc2c1 | 5.65% |
| CCOC(=O)Cc1nnc(NC(=O)CSc2ccccc2)s1 | 7.53% |
| CCOc1ccc(NC(=O)Cn2nnc(C(=O)NCc3ccco3)c2N)cc1 | 15.1% |
| C=CCSc1nnc(NC(=O)CSc2nc3ccccc3[nH]2)s1 | 9.74% |

| Structure (SMILES) | hERG current change (%, negative = inhibition) at 10uM |
| --- | --- |
| COc1ccc(NC(=O)CN(C)C(=O)CCC2CCCC2)cc1 | 5.49% |
| COc1ccccc1CCn1c(N)cc(=O)[nH]c1=O | 18.4% |
| COc1ccc(Cl)cc1NC(=O)CN(C)C(=O)CCNC(=O)c1ccccc1OC | -9.08% |
| Cc1cccn2c(=O)c3cc(C#N)c(=NC(=O)c4ccncc4)n(CCCOC(C)C)c3nc12 | -85.1% |
| CCC(=O)Nc1ccc(NC(=O)c2cccc3c(Br)cccc23)cc1 | 3.96% |
| CC(O)c1c(OCc2ccccc2)ncnc1OCc1ccccc1 (stereo not drawn) | -15.5% |
| COC(=O)Cc1c(CSc2ccccc2)oc2ccc(O)c(CN(C)C)c12 | -47.8% |
| CCCCC1(C)NC(=S)N2N1C(=S)NC2(C)CCCC (stereo not drawn) | 15.1% |
| CCN(CC)C(=O)c1sc(NC(=O)Cc2cccs2)c(C#N)c1C | -6.24% |
| O=C(CN1C(=O)COc2ccc(S(=O)(=O)N3CCOCC3)cc21)NCc1ccccn1 | -1.38% |
| COc1ccc(OC)c(S(=O)(=O)N2CCCC(C(=O)NCCN3CCOCC3)C2)c1 (stereo not drawn) | 21.2% |
| Cc1cc(N2CCC(C(=O)NCC3CC3)CC2)nc(-c2ccccc2)n1 | -73.1% |
| Cc1ccc(CN2CCC(c3nc4ccc(Cl)cc4[nH]3)CC2)cc1 | -83% |
| CCOC(=O)N1CCN(Cc2nc3cc([N+](=O)[O-])ccc3n2CC)CC1 | -51.9% |
| COc1ccc(S(=O)(=O)Nc2cc(C(=O)NCCCN3CCOCC3)ccc2N2CCOCC2)cc1 | 25% |
| O=C(c1ccc(Br)o1)N1CCN(c2ccc3nnc(-c4ccc(F)cc4)n3n2)CC1 | -46.4% |
| CN1CC(=O)N=C1N.Cl | -50.1% |
| CC(=O)c1ccc(S(=O)(=O)NCCC(=O)OCC(=O)N2CCCC2=O)cc1 | -7.6% |
| COc1ccc(CN(C)C(=O)CCN2C(=O)c3ccccc3C2=O)c(OC)c1OC | -2.22% |
| Cc1nc2cc(NS(=O)(=O)c3c(C)c(C)cc(C)c3C)ccc2s1 | 3.47% |
| O=C(N/N=C/c1c(F)c(F)c(F)c(F)c1F)c1cc(-c2ccccc2)nc2ccccc12 | 6.92% |

| Structure (SMILES) | hERG current change (%, negative = inhibition) at 10uM |
| --- | --- |
| COc1cc(OC)c(OC)cc1CN1CCCC(C(=O)N2CCCC2)C1.O=C(O)C(=O)O (stereo not drawn) | 17.4% |
| O=C(OCC(=O)N1CCCCCC1)c1cnc(Cl)c(Cl)c1 | -2.83% |
| Cc1[nH]n(-c2ccc([N+](=O)[O-])cc2)c(=O)c1C=NCCN1CCN(C(=O)c2cccc(F)c2)CC1 | -73.4% |
| CS(=O)(=O)c1ccc(C(=O)CN2C(=O)NC3(CCCc4ccccc43)C2=O)cc1 (stereo not drawn) | -51.5% |
| CCn1c(=O)c(C(=O)NCc2ccccc2)c(O)c2ccccc21 | 19.1% |
| Cc1ccc(S(=O)(=O)N2CCOCC2)cc1C(=O)N1CC(C)OC(C)C1 (stereo not drawn) | 15.1% |
| CCOC(=O)c1cccc(NC(=O)CSc2nnc(-c3cccnc3)n2CC)c1 | -37.5% |
| CN(CCC#N)C(=O)COC(=O)c1ccccc1C(=O)c1ccc(Cl)c([N+](=O)[O-])c1 | -0.749% |
| COC(C)(C)[C@H](O)COc1c2ccoc2cc2oc(=O)ccc12 | 11.2% |
| Cn1c2ccccc2c2cnn(CC(=O)NCCCN3CCN(c4ccccc4F)CC3)c(=O)c21 | -76.3% |
| CC(C)c1ccc(C(=O)N2CCCN(C(=O)c3ccc(C(C)C)cc3)CC2)cc1 | -32.9% |
| CCOC(=O)C1(CCOc2ccccc2)CCN(Cc2ccc(NC(C)=O)cc2)CC1 | -79.3% |
| CCOc1ccc(S(=O)(=O)N(CC(=O)NCc2ccncc2)c2ccc(C)cc2)cc1 | -56.5% |
| COc1ccccc1NC(=O)CCCCC(=O)Nc1ccccc1OC | 7.88% |
| Cc1ccc(-c2csc(NC(=S)NC(=O)c3cc4ccccc4o3)n2)cc1 | 7.09% |
| Cc1ccc(-c2nn3nnnc3c3ccccc23)cc1C | -1.31% |
| CCCCCCn1cc(C(=O)O)c(=O)c2ccccc21 | -75.8% |
| CC(=O)N1N=C(c2ccc(Cl)cc2)CC1c1ccco1 (stereo not drawn) | 7.11% |
| O=C(CCn1c(=O)[nH]c2ccsc2c1=O)Nc1ccc(F)c(F)c1 | 21% |
| O=C(NCCS(=O)(=O)NCc1ccc(F)cc1)c1ccc2c(c1)OCO2 | -39.8% |
| CCN(CC)C(=O)c1ccc2c(c1)C1C(Cl)C(Sc3ccccc3[N+](=O)[O-])CC1C(C(=O)O)N2 (stereo not drawn) | -59.3% |

| Structure (SMILES) | hERG current change (%, negative = inhibition) at 10uM |
| --- | --- |
| Cc1ccccc1S(=O)(=O)Cc1ccc(C(=O)NCCCN(C)Cc2ccccc2)o1 | -56.2% |
| CCOC(=O)C1(CCOc2ccccc2)CCN(CC(O)CO)CC1 (stereo not drawn) | -26.9% |
| O=C(CSc1nnc(-c2ccccc2)o1)N1CCOCC1 | 6.37% |
| O=C1NNC(=O)C1c1ccccc1 | 25.7% |
| O=C(CCN1C(=O)C2C3C=CC(C3)C2C1=O)N1CCN(c2ccc(F)cc2)CC1 (stereo not drawn) | -25.8% |
| CCc1ccccc1NC(=O)c1cc(-c2cccc(O)c2)on1 | 12.7% |
| N#Cc1c(Cl)nsc1NCCN1CCOCC1 | 15.4% |
| O=C(c1cc(-c2ccc(O)cc2)on1)N1CCCc2ccccc21 | -29.5% |
| CCCCCc1cc(=O)oc2c(C(CCN3CCCC(C)C3)c3ccc(OC)cc3)c(OC)cc(OC)c12 (stereo not drawn) | -27.8% |
| O=C1CN(c2nc(-c3ccccc3)c3cc(Cl)ccc3n2)c2ccccc2N1 | 13.1% |
| O=C(CSc1ccc(Cl)cc1)N1CCC(c2nc3ccccc3s2)CC1 | -59.7% |
| CCCn1cc(CN2CCCC(C(=O)c3cccc(OC(C)C)c3)C2)c(C)n1 (stereo not drawn) | -35.5% |
| O=S(=O)(Nc1nc2ccccc2nc1NCc1ccco1)c1cccs1 | 4.13% |
| O=C(c1cc(Cl)ccc1[N+](=O)[O-])n1cnc2ccccc21 | -11.9% |
| O=C1COc2ccc(S(=O)(=O)N3CCCCC3)cc2N1 | 20% |
| Cc1ccc(-c2ocnc2C(=O)N2CCOCC2)cc1 | 21.4% |
| CCOC(=O)CSCC(=O)N1CCC(Cc2ccccc2)CC1 | 3.24% |
| CCOC(=O)N/N=C(\C)c1cccs1 | 20.2% |
